Rows were chosen to be rich in hits. Some 7.9% of all compounds tested hit in one or more screens of this group.
KB-3-1 tox: qHTS assay for MDR1-selective chemotherapeutics: Primary screen using the parental adenocarcinoma cell KB-3-1 | Potency, µM (highest dose often 46.1 µM), most hits filed as cytotoxic | KB-3-1 viability, CellTiter-Glo ATP luminescence, 72 h | AID 1347075, 2019 | actives 1.4% (n = 400,000); further: on the % scale 0 is the no-effect control and ±100 the full control effect; nearly all actives have a fitted effect of over 60% in size
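Cytotoxicity measured as CellTiter-Glo luminescence after 72 h at 37 C. Compound titrations were pinned onto drug-naive KB-3-1 parental adenocarcinoma cells grown in DMEM with 10% FBS, and normalized data fitted to concentration-response curves.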
KB-V1 cytotox: qHTS assay for MDR1-selective chemotherapeutics: Primary screen using the drug-selected MDR subline cells KB-V1; KB-V1 MDR cells viability, CellTiter-Glo, 72 h; Potency, µM (doses to about 46.1 µM), actives largely listed as cytotoxic; actives 3.4% (n = 400,000); further: on the % scale 0 is the no-effect control and ±100 the full control effect; nearly all actives have a fitted effect of over 60% in size
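Following 72 h at 37 degrees C with compound, KB-V1 cell viability was read by CellTiter-Glo luminescence, medium being phenol-red-free DMEM plus 10% FBS; concentration-response parameters came from normalized, curve-fitted qHTS data.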
MCF10A rereplic: A quantitative high throughput screen for small molecules that induce DNA re-replication in MCF 10a normal breast cells. MCF 10A DNA re-replication, Hoechst nuclear intensity, 48 h. actives 2.9% (n = 350,000). Potency, µM (series often up to 46.1 µM), for the others: top-dose activity, positive = re-replication, actives largely listed as activators. AID 624296, 2012; further: % of control where 0% means no effect; nearly all actives have a fitted effect of over 50% in size
HT1080-NT tox: qHTS for induction of synthetic lethality in tumor cells producing 2HG: qHTS for the HT-1080-NT fibrosarcoma cell line | actives 1.6% (n = 360,000) | HT-1080-NT fibrosarcoma viability, CellTiter-Glo ATP luminescence, 48 h | Potency, µM (titrated, usually from 46.1 µM), without a hit: top-dose activity, negative = less viability, actives largely listed as cytotoxic;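 further: NT is the 2HG producing partner of a matched IDH1 knockdown line; 0% = DMSO-treated cells and -100% = media-only wells without cells; nearly all actives have a fitted effect of over 55% in size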
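HT-1080-NT fibrosarcoma cells (2HG-overproducing), 750 cells/well in RPMI with 5% FBS, dosed after 2 h and incubated 48 h at 37C. CellTiter-Glo luminescence normalized to DMSO and no-cell wells; concentration-response curves fitted and classed.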
HT1080 IDH1KD tx: qHTS for induction of synthetic lethality in tumor cells producing 2HG: qHTS for the HT-1080-IDH1KD cell line; actives 2% (n = 360,000); Potency, µM (titrated, usually from 46.1 µM), for the others: at the highest dose activity, negative = toxicity, hits mostly cytotoxic; HT-1080 IDH1 knockdown viability, ATP luminescence, 48 h; AID 686971, 2013;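 further: 0% = DMSO wells and -100% = cell-free medium wells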
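Viability of IDH1-knockdown HT-1080 fibrosarcoma cells was assessed by CellTiter-Glo after 48 h at 37 °C with titrated compound; concentration-effect curves were classified by fit quality and response size.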
SW480 rerep: A quantitative high throughput screen for small molecules that induce DNA re-replication in SW480 colon adenocarcinoma cells | SW480 DNA re-replication, Hoechst DNA content imaging, 48 h | Potency, µM (series often up to 46.1 µM), for inactives: top-dose re-replication activation, actives largely listed as activators | actives 1.8% (n = 340,000) | AID 624297, 2012; further: % of control where 0% means no effect; nearly all actives have a fitted effect of over 55% in size
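Image-based read-out: total Hoechst fluorescence of nuclei (405 nm excitation, 500-530 nm emission), with hits raising the fraction of high-intensity nuclei. SW480 colon cells incubated 48 hr with compounds at 37 C.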
* hit, by the source's call; i = inactive; ? = inconclusive; / = no result given. The call rests on the fitted dose curve; in most records, active means well fitted curve in the direction sought with a large enough effect; inconclusive means small, poorly fitted or top-dose-only effect, or another doubt; inactive means no such curve, though single readings can be large; an effect the other way counts as inactive or inconclusive. Potency means the concentration at half of the fitted maximal effect.

SMILES | KB-3-1 tox | KB-V1 cytotox | MCF10A rereplic | HT1080-NT tox | HT1080 IDH1KD tx | SW480 rerep
Cc1noc(C)c1C(=O)OCC(=O)Nc1cccc(S(=O)(=O)N(C)C)c1 | i | i | 4% | -1% | -3% | 2%
Cc1ccc(-c2nn(-c3cc(N4CCNCC4)ccc3[N+](=O)[O-])c(=O)c3ccccc23)cc1 | ? | ? | -7% | 15µM* | ? | -1%
CN(C)c1ccc(NC(=O)CN2C(=O)c3ccccc3Sc3ccc(C(=O)N4CCCC4)cc32)cc1 | i | i | / | / | / | /
COCCOC(=O)c1c(C)oc2ccc(NS(=O)(=O)c3ccc(C(=O)O)cc3)cc12 | i | i | -3% | 3% | 1% | -4%
Cn1c2c(c3ccccc31)CCN(CCCCN1CCN(c3ccccc3)CC1)C2=O | i | 5.8µM* | ? | -14% | ? | ?
CCOc1ccc2nc(SC3CC(=O)N(c4ccc(C)cc4)C3=O)sc2c1 (stereo not given) | i | i | ? | -3% | ? | ?
Cc1ccc(N=Cc2cc(Cl)cc(Cl)c2O)nc1 | i | i | ? | 0% | -14% | 18µM*
COc1ccc(-c2sc(C(=O)c3ccc(Cl)cc3Cl)cc2CC(=O)O)cc1 | ? | ? | 12µM* | ? | ? | 9%
Cc1nc(SCC(=O)N(CC(C)C)C2CCS(=O)(=O)C2)c2c(C)c(C)sc2n1 (stereo not given) | ? | 3.7µM* | 2% | -6% | -11% | -6%
CCOC(=O)c1c(NC(=O)c2ccc(S(=O)(=O)N3CCC(C)CC3)cc2)sc2c1CCN(C(C)C)C2 | i | i | / | / | / | /
CCCc1c(C(=O)N/N=C(\C)c2ccccn2)nnn1-c1nonc1N | 5.8µM* | ? | / | ? | ? | /
COc1ccc(CCNC(=O)CCn2c(=O)c3ccccc3n(Cc3cc(C)ccc3C)c2=O)cc1OC | i | i | / | / | / | /
CCCc1nn2c(=O)cc(COC(=O)c3ccco3)nc2s1 | i | ? | / | / | / | /
Cn1nnnc1SCc1nnc(-c2ccccc2Br)o1 | i | i | -3% | 5% | 4% | 1%
CCOC(=O)[C@]12CCCC=C1N(Cc1ccc3c(c1)OCO3)C(=O)[C@H](CC(=O)N1CCC(c3ccccc3)CC1)C2 | ? | 23µM* | / | ? | ? | /
CC(Sc1nnnn1-c1ccc(Cl)cc1)C(=O)NCC(=O)Nc1ccc(F)c(F)c1F (stereo not given) | i | 16µM* | 14% | 3% | -12% | 2%
COc1ccc2c(CN3CCCCCCC3)cc(=O)oc2c1 | i | i | / | 1% | -12% | /
c1ccc2c(c1)NC1(CCCCCC1)n1c-2nc2ccccc21 | i | i | 1% | 0% | -9% | -6%
Cc1cccc(-n2c(=O)c3c(c4cc(C)ccc4n3C)n(C)c2=O)c1 | i | i | / | / | / | /
O=c1[nH]c(=S)[nH]c2c1C(c1ccc(F)cc1)OC(CCC(F)(F)F)C2 (stereo not given) | i | i | / | 9% | 13% | /
Cc1nc2ccccc2n1CC(O)COc1ccc(Br)cc1 (stereo not given) | ? | 13µM* | 12% | -21% | -14% | -5%
Cc1ccc(C)c(N2CCN(C(=O)C3CCCCN3S(=O)(=O)c3ccc(F)cc3)CC2)c1 (stereo not given) | ? | 2.6µM* | 19% | -1% | -11% | 5%
COC(=O)C(NC(=O)c1ccccc1Cl)(Nc1ncc(S(=O)(=O)c2ccc([N+](=O)[O-])cc2)s1)C(F)(F)F (stereo not given) | ? | 13µM* | ? | 14% | 0% | ?
Cc1nc(NC(=O)c2ccco2)sc1C(=O)O | 13µM* | 4.6µM* | 1% | 23µM* | 23µM* | -9%

Bioassay records from PubChem.
